# ± gives the standard deviation of the averaged measurements. The full ranking holds about 1,900 compounds; the median of “normalised cell viability (NPI; 0 = phenylarsine oxide control, 1 = DMSO control)” is about 1, and the lowest 2% start at about 0.039. For the sample, the lowest values were picked, then their nearest neighbours and some compounds at random.
# Test system: NCI-H1944
# Experiment: normalised cell viability (NPI; 0 = phenylarsine oxide control, 1 = DMSO control) (fraction of DMSO control); NCI-H1944 is a non-small cell lung cancer line; higher = more viable cells (less compound toxicity)
# Conditions: 6 days
# [1] = glucocorticoid arm: hydrocortisone 2.75 uM co-treatment, compound 1 µM
# [2] = glucocorticoid arm: hydrocortisone 2.75 uM co-treatment, compound 5 µM
# [3] = glucocorticoid arm: hydrocortisone 2.75 uM pre-treated 2 days and continued, compound 1 µM
# [4] = glucocorticoid arm: hydrocortisone 2.75 uM pre-treated 2 days and continued, compound 5 µM
# [5] = glucocorticoid arm: vehicle, compound 1 µM
# [6] = glucocorticoid arm: vehicle, compound 5 µM
# 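Also: CTB read-out in 384-well plates, triplicate wells, NPI normalised per plate against 1 µM phenylarsine oxide (0) and 0.1% DMSO (1) controls.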
smiles,measurement,setting,value
CC(C)C[C@H](NC(=O)[C@H](CCc1ccccc1)NC(=O)CN1CCOCC1)C(=O)N[C@@H](Cc1ccccc1)C(=O)N[C@@H](CC(C)C)C(=O)[C@@]1(C)CO1 [Carfilzomib (PR-171)],normalised cell viability,[1],0.0181 ± 0.0047
same,normalised cell viability,[2],0.000755 ± 0.00097
same,normalised cell viability,[3],0.777 ± 0.051
same,normalised cell viability,[4],0.12 ± 0.025
same,normalised cell viability,[5],0.0054 ± 0.0013
same,normalised cell viability,[6],-0.000926 ± 0.0006
CNC(=N)NCCC[C@H](N)C(=O)O [NG-Monomethyl-L-arginine acetate],normalised cell viability,[1],1.001 ± 0.009
same,normalised cell viability,[2],0.985 ± 0.022
same,normalised cell viability,[3],1.001 ± 0.0081
same,normalised cell viability,[4],0.879 ± 0.24
same,normalised cell viability,[5],0.9883 ± 0.0097
same,normalised cell viability,[6],0.991 ± 0.0079
S=C=Nc1cccc(NC(=S)NCCCCNC(=S)Nc2cccc(N=C=S)c2)c1,normalised cell viability,[1],1.04 ± 0.04
same,normalised cell viability,[2],1.05 ± 0.015
same,normalised cell viability,[3],1.02 ± 0.033
same,normalised cell viability,[4],1.04 ± 0.032
same,normalised cell viability,[5],1.017 ± 0.0058
same,normalised cell viability,[6],1.003 ± 0.0058
CCc1cccc(N(C)C(=N)Nc2cccc3ccccc23)c1,normalised cell viability,[1],0.999 ± 0.027
same,normalised cell viability,[2],0.918 ± 0.012
same,normalised cell viability,[3],1.006 ± 0.0069
same,normalised cell viability,[4],0.967 ± 0.013
same,normalised cell viability,[5],1.003 ± 0.0064
same,normalised cell viability,[6],1.01 ± 0.01
COc1ccc2c(c1)c(CC(=O)O)c(C)n2Cc1ccc(F)cc1 [1-(4-Fluorobenzyl)-5-methoxy-2-methylindole-3-acetic acid],normalised cell viability,[1],0.987 ± 0.014
same,normalised cell viability,[2],0.977 ± 0.017
same,normalised cell viability,[3],0.983 ± 0.028
same,normalised cell viability,[4],0.982 ± 0.013
same,normalised cell viability,[5],0.9717 ± 0.0076
same,normalised cell viability,[6],0.974 ± 0.0027
CCn1nnc2c(N3CCOCC3)nc(-c3ccc(NC(=O)Nc4ccc(C(=O)N5CCN(C)CC5)cc4)cc3)nc21,normalised cell viability,[1],0.201 ± 0.0067
same,normalised cell viability,[2],0.375 ± 0.015
same,normalised cell viability,[3],0.287 ± 0.01
same,normalised cell viability,[4],0.543 ± 0.024
same,normalised cell viability,[5],0.077 ± 0.01
same,normalised cell viability,[6],0.22 ± 0.016
COC(=O)Nc1ccc(-c2nc(N3CCOCC3)c3cnn(C4CCN(C(=O)OC)CC4)c3n2)cc1,normalised cell viability,[1],0.505 ± 0.038
same,normalised cell viability,[2],0.753 ± 0.013
same,normalised cell viability,[3],0.563 ± 0.029
same,normalised cell viability,[4],0.769 ± 0.067
same,normalised cell viability,[5],0.476 ± 0.02
same,normalised cell viability,[6],0.924 ± 0.015
CN(C)C1CCN(C(=O)c2ccc(NC(=O)Nc3ccc(-c4nc(N5CCOCC5)nc(N5CCOCC5)n4)cc3)cc2)CC1,normalised cell viability,[1],0.231 ± 0.011
same,normalised cell viability,[2],0.105 ± 0.0056
same,normalised cell viability,[3],0.311 ± 0.026
same,normalised cell viability,[4],0.147 ± 0.012
same,normalised cell viability,[5],0.0929 ± 0.0075
same,normalised cell viability,[6],0.0212 ± 0.0032
C=CS(=O)(=O)NC1CCN(C(=O)CNc2cc(I)c(Cl)cc2OC)CC1 [K-Ras(G12C) inhibitor 9],normalised cell viability,[1],1.03 ± 0.01
same,normalised cell viability,[2],1.07 ± 0.029
same,normalised cell viability,[3],1.04
same,normalised cell viability,[4],1.04 ± 0.025
same,normalised cell viability,[5],0.993 ± 0.0036
same,normalised cell viability,[6],0.996 ± 0.014
C[N+](C)(C)CC=O [Betaine aldehyde chloride],normalised cell viability,[1],0.9877 ± 0.0021
same,normalised cell viability,[2],0.993 ± 0.012
same,normalised cell viability,[3],0.9913 ± 0.0081
same,normalised cell viability,[4],0.993 ± 0.0085
same,normalised cell viability,[5],0.9647 ± 0.0015
same,normalised cell viability,[6],0.9803 ± 0.0015
NC[C@@H](O)c1ccc(O)c(O)c1 [L(-)-Norepinephrine bitartrate],normalised cell viability,[1],1 ± 0.018
same,normalised cell viability,[2],0.971 ± 0.011
same,normalised cell viability,[3],1 ± 0.021
same,normalised cell viability,[4],0.968 ± 0.0085
same,normalised cell viability,[5],0.98 ± 0.017
same,normalised cell viability,[6],0.9767 ± 0.0011
Nc1nc2c(nc(Br)n2C2OC3COP(=O)(O)O[C@@H]3C2O)c(=O)[nH]1 (stereo partly specified) [8-Bromo-cGMP sodium],normalised cell viability,[1],1.023 ± 0.0058
same,normalised cell viability,[2],1.02
same,normalised cell viability,[3],1.02 ± 0.01
same,normalised cell viability,[4],1 ± 0.028
same,normalised cell viability,[5],1.01 ± 0.011
same,normalised cell viability,[6],1.01 ± 0.015
CCN(CC)CCCC(C)Nc1nc(C)cc(Nc2ccc3nc(C)cc(N)c3c2)n1 (stereo unspecified),normalised cell viability,[1],0.845 ± 0.0082
same,normalised cell viability,[2],0.444 ± 0.019
same,normalised cell viability,[3],0.888 ± 0.01
same,normalised cell viability,[4],0.688 ± 0.036
same,normalised cell viability,[5],1 ± 0.013
same,normalised cell viability,[6],0.119 ± 0.0062
CCc1ccc(OCc2ccccc2C(=O)Nc2ccc3nc(C)cc(N)c3c2)cc1,normalised cell viability,[1],1.04 ± 0.011
same,normalised cell viability,[2],0.00134 ± 0.00041
same,normalised cell viability,[3],1.05 ± 0.017
same,normalised cell viability,[4],0.00123 ± 0.00019
same,normalised cell viability,[5],1.023 ± 0.0058
same,normalised cell viability,[6],0.00113 ± 0.0006
Cc1cc([C@@H](C)Nc2ccccc2C(=O)O)c2nc(N3CCOCC3)cc(=O)n2c1,normalised cell viability,[1],0.878 ± 0.043
same,normalised cell viability,[2],0.764 ± 0.062
same,normalised cell viability,[3],0.879 ± 0.023
same,normalised cell viability,[4],0.791 ± 0.03
same,normalised cell viability,[5],0.9667 ± 0.0091
same,normalised cell viability,[6],0.899 ± 0.035
CCCC(CCC)C(=O)NO [Valproic acid hydroxamate],normalised cell viability,[1],1 ± 0.022
same,normalised cell viability,[2],1.01 ± 0.022
same,normalised cell viability,[3],1.01 ± 0.016
same,normalised cell viability,[4],1.02 ± 0.016
same,normalised cell viability,[5],0.9982 ± 0.0077
same,normalised cell viability,[6],0.9988 ± 0.0092
NC1CCN(O)C1=O (racemic),normalised cell viability,[1],0.983 ± 0.011
same,normalised cell viability,[2],0.999 ± 0.011
same,normalised cell viability,[3],0.9857 ± 0.0051
same,normalised cell viability,[4],0.984 ± 0.023
same,normalised cell viability,[5],0.985 ± 0.013
same,normalised cell viability,[6],0.98733 ± 0.00058
CC(C)C[C@H](NC(=O)CNC(=O)c1cc(Cl)ccc1Cl)B1OC(=O)CC(CC(=O)O)(C(=O)O)O1 (stereo partly specified),normalised cell viability,[1],0.98 ± 0.014
same,normalised cell viability,[2],0.835 ± 0.018
same,normalised cell viability,[3],1.047 ± 0.0058
same,normalised cell viability,[4],1.04 ± 0.015
same,normalised cell viability,[5],0.263 ± 0.024
same,normalised cell viability,[6],0.0378 ± 0.0053
CC(C)C[C@H](NC(=O)CNC(=O)c1cc(Cl)ccc1Cl)B(O)O,normalised cell viability,[1],0.978 ± 0.0095
same,normalised cell viability,[2],0.886 ± 0.03
same,normalised cell viability,[3],1.04 ± 0.01
same,normalised cell viability,[4],1.04 ± 0.011
same,normalised cell viability,[5],0.311 ± 0.032
same,normalised cell viability,[6],0.0506 ± 0.0038
CCCCCCCCCCCCCCCCCCNC(=O)OCC(COP(=O)([O-])OCC[n+]1ccsc1)OC (stereo unspecified),normalised cell viability,[1],0.9967 ± 0.0035
same,normalised cell viability,[2],1.02 ± 0.011
same,normalised cell viability,[3],1.02 ± 0.024
same,normalised cell viability,[4],1.01 ± 0.015
same,normalised cell viability,[5],0.997 ± 0.0017
same,normalised cell viability,[6],0.82 ± 0.33
COc1ccc(CCNC[C@@H](O)c2ccc(O)cc2)cc1OC [R(-)-Denopamine],normalised cell viability,[1],1.01 ± 0.01
same,normalised cell viability,[2],1.017 ± 0.0058
same,normalised cell viability,[3],1.02 ± 0.017
same,normalised cell viability,[4],1.013 ± 0.0058
same,normalised cell viability,[5],1.01
same,normalised cell viability,[6],1.01 ± 0.014
c1cncc(CN2CCC(n3ncc4c(N5CCOCC5)nc(-c5ccc6[nH]ccc6c5)nc43)CC2)c1,normalised cell viability,[1],0.773 ± 0.022
same,normalised cell viability,[2],0.532 ± 0.036
same,normalised cell viability,[3],0.743 ± 0.027
same,normalised cell viability,[4],0.615 ± 0.036
same,normalised cell viability,[5],0.542 ± 0.035
same,normalised cell viability,[6],0.24 ± 0.0038
Cc1nc(Nc2n[nH]c3c2CN(C(=O)N[C@H](CN(C)C)c2ccccc2)C3(C)C)c2sccc2n1,normalised cell viability,[1],0.832 ± 0.033
same,normalised cell viability,[2],0.29 ± 0.072
same,normalised cell viability,[3],1.05 ± 0.015
same,normalised cell viability,[4],0.763 ± 0.02
same,normalised cell viability,[5],0.12 ± 0.011
same,normalised cell viability,[6],0.0302 ± 0.0031
CC(C)CC(=O)Nc1n[nH]c2c1CN(C(=O)C1CCN(C)CC1)C2(C)C,normalised cell viability,[1],0.8357 ± 0.0074
same,normalised cell viability,[2],0.369 ± 0.0055
same,normalised cell viability,[3],0.968 ± 0.0056
same,normalised cell viability,[4],0.962 ± 0.036
same,normalised cell viability,[5],0.365 ± 0.023
same,normalised cell viability,[6],0.0459 ± 0.004
N=C1Sc2ccccc2C2=NCCCN12,normalised cell viability,[1],1.017 ± 0.0058
same,normalised cell viability,[2],1.01 ± 0.031
same,normalised cell viability,[3],1.02 ± 0.011
same,normalised cell viability,[4],0.86 ± 0.28
same,normalised cell viability,[5],1.002 ± 0.0068
same,normalised cell viability,[6],1.02 ± 0.015
Cc1nc(N=Nc2ccc(C(=O)O)cc2)c(COP(=O)(O)O)c(C=O)c1O,normalised cell viability,[1],0.999 ± 0.0017
same,normalised cell viability,[2],0.998 ± 0.02
same,normalised cell viability,[3],1.01 ± 0.01
same,normalised cell viability,[4],1.005 ± 0.0087
same,normalised cell viability,[5],0.9937 ± 0.0085
same,normalised cell viability,[6],1 ± 0.016
